Consider seven molecules from PubChem BioAssay (Tox21).

The subject of experiment [1] is thyroid hormone receptor (rat, GH3 cells). The experiment can be described thus: qHTS assay to identify small molecule agonists of the thyroid receptor (TR) signaling pathway (AID 743066; calls by dose curve). Background: In qHTS, concentration-response curves come from the screen itself.
In experiment [2] the target is Estrogen receptor (Homo sapiens) (UniProt P03372). The experiment can be described thus: qHTS assay to identify small molecule antagonists of the estrogen receptor alpha (ER-alpha) signaling pathway (AID 743069; active = well fitted curve in the direction sought with a large enough effect in the signal ratio in the repeat runs, not every such curve was filed as active; inconclusive = weak or mixed curves, or effect the other way; inactive = no such curve, though single readings can be large or run the other way; the % refers to the signal ratio). Put shortly:
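Estradiol-stimulated ER-alpha-UAS-bla HEK293 cells, 18 hr compound exposure at 37C. LiveBLAzer B/G substrate, 2 hr RT, fluorescence read.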

A short description of experiment [3]: qHTS assay to identify small molecule antagonists of the estrogen receptor alpha (ER-alpha) signaling pathway - cell viability counter screen (AID 743074; calls by dose curve;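 also: HEK293 cells carrying ER-alpha-UAS-bla reporter stimulated with 17beta-estradiol; nearly all actives have a fitted effect of over 45% in size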; also: potency is read from the fitted curve at half-maximal effect).
The target of experiment [4] is Estrogen receptor (Homo sapiens) (UniProt P03372). The experiment is described as follows: qHTS assay to identify small molecule agonists of the estrogen receptor alpha (ER-alpha) signaling pathway (AID 743075; calls by dose curve;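 also: HEK293 GripTite cells with ER-alpha and UAS-driven beta-lactamase reporter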; also: potency is read from the fitted curve at half-maximal effect).
Estrogen receptor (Homo sapiens), sequence (P03372 whole entry, looked up): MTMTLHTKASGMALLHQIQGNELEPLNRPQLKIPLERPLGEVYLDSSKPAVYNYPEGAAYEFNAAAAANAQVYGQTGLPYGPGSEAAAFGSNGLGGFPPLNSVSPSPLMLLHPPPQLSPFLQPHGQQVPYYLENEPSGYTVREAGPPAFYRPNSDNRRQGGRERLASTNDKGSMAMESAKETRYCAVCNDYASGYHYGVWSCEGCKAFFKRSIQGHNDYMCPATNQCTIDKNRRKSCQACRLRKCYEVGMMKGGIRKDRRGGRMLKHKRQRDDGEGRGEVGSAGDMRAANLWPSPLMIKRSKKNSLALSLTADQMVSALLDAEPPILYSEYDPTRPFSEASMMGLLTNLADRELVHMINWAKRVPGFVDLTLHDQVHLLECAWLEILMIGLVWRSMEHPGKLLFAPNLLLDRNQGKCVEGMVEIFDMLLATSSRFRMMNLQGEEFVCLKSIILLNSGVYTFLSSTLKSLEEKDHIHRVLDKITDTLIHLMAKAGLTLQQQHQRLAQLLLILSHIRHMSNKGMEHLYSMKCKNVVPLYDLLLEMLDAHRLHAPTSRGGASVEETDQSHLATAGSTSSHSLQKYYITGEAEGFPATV
For experiment [5] the target is unchanged. The experiment is described as follows: qHTS assay to identify small molecule agonists of the estrogen receptor alpha (ER-alpha) signaling pathway using the BG1 cell line (AID 743079). Also: nearly all actives have a fitted effect of over 20% in size. Also: potency is read from the fitted curve at half-maximal effect.
The nature of experiment [6]: qHTS assay to identify small molecule antagonists of the estrogen receptor alpha (ER-alpha) signaling pathway using the BG1 cell line - cell viability counter screen (AID 743081).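 Also: compound given together with 17beta-estradiol as the ER stimulus; nearly all actives have a fitted effect of over 45% in size.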 Also: potency is read from the fitted curve at half-maximal effect.
Experiment [7] deals with Aromatase (Homo sapiens) (UniProt P11511). The experiment can be described thus: qHTS assay to identify aromatase inhibitors (AID 743083). Also: nearly all actives have a fitted effect of over 55% in size. Also: potency is read from the fitted curve at half-maximal effect.
Aromatase (Homo sapiens), sequence (P11511 whole entry, looked up): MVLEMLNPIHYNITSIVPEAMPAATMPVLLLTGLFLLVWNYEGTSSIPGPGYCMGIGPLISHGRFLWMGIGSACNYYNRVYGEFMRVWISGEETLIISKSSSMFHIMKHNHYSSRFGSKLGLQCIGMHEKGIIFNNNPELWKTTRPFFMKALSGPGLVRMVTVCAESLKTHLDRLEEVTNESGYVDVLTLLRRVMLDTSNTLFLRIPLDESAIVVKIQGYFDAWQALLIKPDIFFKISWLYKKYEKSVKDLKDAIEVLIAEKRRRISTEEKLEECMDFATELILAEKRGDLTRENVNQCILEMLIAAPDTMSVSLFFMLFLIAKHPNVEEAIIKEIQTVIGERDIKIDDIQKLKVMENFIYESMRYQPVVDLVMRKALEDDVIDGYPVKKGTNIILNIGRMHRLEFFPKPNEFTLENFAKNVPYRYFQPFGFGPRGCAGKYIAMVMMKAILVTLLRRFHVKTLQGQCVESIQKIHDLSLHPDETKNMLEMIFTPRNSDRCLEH
The nature of experiment [8]: qHTS assay to identify aromatase inhibitors - cell viability counter screen (AID 743084).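 Also: cells stimulated with testosterone during compound exposure; nearly all actives have a fitted effect of over 55% in size.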 Also: potency is read from the fitted curve at half-maximal effect.
For experiment [9], the target named is Aryl hydrocarbon receptor (Homo sapiens) (UniProt P35869). The experiment can be described thus: qHTS assay to identify small molecule that activate the aryl hydrocarbon receptor (AhR) signaling pathway (AID 743085). Also: nearly all actives have a fitted effect of over 15% in size. Also: potency is read from the fitted curve at half-maximal effect.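 As to activation: HG2L7.5c1 human HepG2 liver cells with stably integrated DRE-driven firefly reporter; series mostly up to about 70 µM.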 Put shortly: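 HepG2 cells stably carrying a 20-DRE firefly luciferase reporter (HG2L7.5c1) treated with compound for 24 hr at 37C. Luciferase read by ONE-Glo luminescence, with CellTiter-Fluor viability read first.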
Aryl hydrocarbon receptor (Homo sapiens), sequence (P35869 whole entry, looked up): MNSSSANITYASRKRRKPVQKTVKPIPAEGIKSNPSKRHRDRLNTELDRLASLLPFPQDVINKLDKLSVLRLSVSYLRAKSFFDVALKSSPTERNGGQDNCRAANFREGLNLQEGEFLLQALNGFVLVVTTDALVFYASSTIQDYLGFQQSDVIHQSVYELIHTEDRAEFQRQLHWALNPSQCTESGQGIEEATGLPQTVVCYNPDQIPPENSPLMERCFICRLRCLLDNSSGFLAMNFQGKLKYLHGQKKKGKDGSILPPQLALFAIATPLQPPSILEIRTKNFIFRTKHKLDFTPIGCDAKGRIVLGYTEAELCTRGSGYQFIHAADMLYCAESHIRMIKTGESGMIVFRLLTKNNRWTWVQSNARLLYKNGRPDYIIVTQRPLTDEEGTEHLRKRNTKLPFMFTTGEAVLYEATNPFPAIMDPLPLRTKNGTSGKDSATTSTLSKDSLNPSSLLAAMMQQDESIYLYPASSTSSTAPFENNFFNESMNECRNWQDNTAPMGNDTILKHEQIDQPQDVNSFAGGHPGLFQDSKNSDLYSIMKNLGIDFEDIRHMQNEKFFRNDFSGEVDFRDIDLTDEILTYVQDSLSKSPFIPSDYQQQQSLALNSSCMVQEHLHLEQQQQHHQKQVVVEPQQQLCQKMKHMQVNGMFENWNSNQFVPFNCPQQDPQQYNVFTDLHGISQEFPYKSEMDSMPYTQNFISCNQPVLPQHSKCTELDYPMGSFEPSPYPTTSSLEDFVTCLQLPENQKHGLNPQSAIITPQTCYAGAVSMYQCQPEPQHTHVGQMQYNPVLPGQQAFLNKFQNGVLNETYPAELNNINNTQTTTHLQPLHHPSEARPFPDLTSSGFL

Experiment [10] is described as follows: qHTS assay to identify small molecule that activate the aryl hydrocarbon receptor (AhR) signaling pathway - cell viability counter screen (AID 743086). Also: nearly all actives have a fitted effect of over 45% in size. Also: potency is read from the fitted curve at half-maximal effect. Put shortly: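 HepG2-AhR-luc (HG2L7.5c1) cells, 4000/well, were preincubated 5 h at 37C, exposed to compound in qHTS format for 24 hr at 37C, then given CellTiter-Fluor for 30 min; viability was read as fluorescence in the reporter wells.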

The target in experiment [11] is Peroxisome proliferator-activated receptor gamma (Homo sapiens) (UniProt P37231). The experiment is described as follows: qHTS assay to identify small molecule agonists of the peroxisome proliferator-activated receptor gamma (PPARg) signaling pathway (AID 743094; active = well fitted activation curve with a large enough effect in the signal ratio in the repeat runs, not every such curve was filed as active; inconclusive = weak or mixed curves, or effect the other way; inactive = no such curve, though single readings can be large or run the other way; the % refers to the signal ratio). In a few lines:
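Beta-lactamase FRET fluorescence was the read-out after a 1 h room-temperature substrate step, following 17 h compound treatment at 37C of HEK293H cells expressing a UAS-driven bla reporter responsive to PPARg.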

Experiment [12] can be described thus: qHTS assay to identify small molecule antagonists of the peroxisome proliferator-activated receptor gamma (PPARg) signaling pathway - cell viability counter screen (AID 743194). Also: nearly all actives have a fitted effect of over 55% in size. In a few lines:
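PPARg-UAS-bla HEK293H cells were plated, rested 5 h at 37 C, then treated with compounds plus rosiglitazone (50 nM final) for 17 h at 37 C; viability was then read by CellTiter-Glo luminescence after 30 min at room temperature.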

A short description of experiment [13]: qHTS assay for small molecule activators of the heat shock response signaling pathway - cell viability counter screen (AID 743209). Also: nearly all actives have a fitted effect of over 50% in size. Also: potency is read from the fitted curve at half-maximal effect. Put shortly: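 Luminescence from CellTiter-Glo, added after the beta-lactamase FRET read, gave the viability signal. Cells were HSE-bla HeLa treated with DMSO-dissolved compounds for 5 h at 37 C following overnight plating.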
Experiment [14] can be described thus: qHTS assay for small molecule agonists of the antioxidant response element (ARE) signaling pathway (AID 743202; active = well fitted activation curve with a large enough effect in the signal ratio in the repeat runs, not every such curve was filed as active; inconclusive = weak or mixed curves, or effect the other way; inactive = no such curve, though single readings can be large or run the other way; the % refers to the signal ratio; also: potency is read from the fitted curve at half-maximal effect). In a few lines: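 Compounds delivered in DMSO to ARE-bla HepG2 cells (2,000 cells/well, pre-incubated 5 h) and left 16 h at 37 C. LiveBLAzer B/G FRET substrate then added for 2 h at RT before fluorescence reading.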
Experiment [15] is described as follows: qHTS assay to identify small molecule agonists of the peroxisome proliferator-activated receptor delta (PPARd) signaling pathway - cell viability counter screen (AID 743211). Also: nearly all actives have a fitted effect of over 55% in size. Also: potency is read from the fitted curve at half-maximal effect. In a few lines: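 PPARd-bla HEK293H cells (3000/well) were pre-incubated 5 h at 37 C, then exposed to compound for 17 h at 37 C. After 2 h with LiveBLAzer substrate, CellTiter-Glo was added to the same wells; luminescence read after 30 min at room temperature.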

Experiment [16] is described as follows: qHTS assay to identify small molecule antagonists of the estrogen receptor alpha (ER-alpha) signaling pathway using the BG1 cell line (AID 743080; calls by dose curve;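 also: BG1 cells stimulated with 17beta-estradiol alongside compound; series mostly up to about 70 µM; nearly all actives have a fitted effect of over 25% in size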). In a few lines: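 Luciferase inhibition measured with ONE-Glo after 30 min at RT in BG1Luc4E2 cells given test compounds and 17beta-estradiol for 21.5 h at 37 C; CellTiter-Fluor viability read in the same wells beforehand.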

Experiment [17] addresses Peroxisome proliferator-activated receptor gamma (Homo sapiens) (UniProt P37231). The experiment is described as follows: qHTS assay to identify small molecule antagonists of the peroxisome proliferator-activated receptor gamma (PPARg) signaling pathway (AID 743191; calls by dose curve; also: series mostly up to about 63 µM; nearly all actives have a fitted effect of over 30% in size). Put shortly: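 GeneBLAzer PPARg UAS-bla HEK293H cells carrying a UAS-driven beta-lactamase reporter were plated at 3000 cells/well, preincubated 5 h at 37C, then given compound for 17 h at 37C; LiveBLAzer B/G FRET substrate was read after 1 h at room temperature.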

The nature of experiment [18]: qHTS assay for small molecule activators of the heat shock response signaling pathway (AID 743210; active = well fitted activation curve with a large enough effect in the signal ratio in the repeat runs, with a control signal flat, not every such curve was filed as active; inconclusive = weak or mixed curves; the % refers to the signal ratio;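 also: HeLa cells with beta-lactamase reporter driven by heat shock elements; series mostly up to about 63 µM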). Put shortly: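 Reporter gene assay: HeLa cells stably bearing an HSE-bla construct, compound treatment 5 h at 37 C, LiveBLAzer substrate 2.5 h at RT, fluorescence intensity.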
A short description of experiment [19]: qHTS assay for small molecule agonists of the antioxidant response element (ARE) signaling pathway - cell viability counter screen (AID 743203; calls by dose curve; also: nearly all actives have a fitted effect of over 55% in size; also: potency is read from the fitted curve at half-maximal effect). Put shortly:
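HepG2 cells carrying ARE-driven beta-lactamase; 2,000 cells/well; 5 hrs plating; compound pinned from DMSO; 16 hrs 37C/5% CO2; CellTiter-Glo added; 30 min RT; luminescence.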

A short description of experiment [20]: qHTS assay to identify small molecule antagonists of the thyroid receptor (TR) signaling pathway (AID 743065). Put shortly:
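GH3.TRE-Luc rat pituitary cells carrying two TR response elements driving luciferase were plated for 4 h, given compound plus 1 nM T3 (final), and incubated 23.5 h at 37 C. ONE-Glo luminescence measured reporter inhibition; CellTiter-Fluor fluorescence tracked cytotoxicity.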

Where “and” joins values, the source holds several entries; their conditions need not be identical. Equal values may be shown once. Where a structure was tested more than once in an assay, its records may differ in their call. Calls of active or inactive are those of the source. Unless noted, calls follow the shape of the dose curve; as a rule, active = well fitted curve in the direction sought with a large enough effect in the repeat runs; inconclusive = weak or mixed curves; inactive = no such curve, though single readings can be large; an effect the other way counts as inactive or inconclusive.

Peroxisome proliferator-activated receptor gamma (Homo sapiens), sequence (P37231 whole entry, looked up): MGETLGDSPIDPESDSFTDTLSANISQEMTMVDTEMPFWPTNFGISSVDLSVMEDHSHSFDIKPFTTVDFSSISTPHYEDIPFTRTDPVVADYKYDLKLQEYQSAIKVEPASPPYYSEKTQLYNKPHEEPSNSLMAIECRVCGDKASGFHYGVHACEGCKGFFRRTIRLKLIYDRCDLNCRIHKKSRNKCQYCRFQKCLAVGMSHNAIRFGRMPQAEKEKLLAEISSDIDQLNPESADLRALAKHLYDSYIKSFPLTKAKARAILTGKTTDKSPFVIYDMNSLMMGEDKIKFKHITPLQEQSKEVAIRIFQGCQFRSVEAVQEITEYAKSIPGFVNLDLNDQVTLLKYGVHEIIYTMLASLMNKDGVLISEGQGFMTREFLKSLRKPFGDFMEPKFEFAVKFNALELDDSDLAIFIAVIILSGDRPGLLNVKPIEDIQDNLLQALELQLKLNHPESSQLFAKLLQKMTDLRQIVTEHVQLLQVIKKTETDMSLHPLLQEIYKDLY

Regarding `CCC(C)(C)C(=O)O[C@H]1C[C@@H](C)C=C2C=C[C@H](C)[C@H](CC[C@@H]3C[C@@H](O)CC(=O)O3)[C@H]21`, the Potency result in [1], in experiment [2], in experiment [3], in experiment [4], in experiment [6] and in [7] was “inactive” throughout. Further, the Potency entry in [8], in [9], in experiment [10], in experiment [11] and in experiment [12] was “inactive” throughout. Moreover, the Potency in experiment [5] was 12.7 µM (active) and inactive; in experiment [13] it was 54.9 µM (active).
`CCCN[C@H]1CCc2nc(N)sc2C1`: the Potency result in experiment [1], in experiment [3], in experiment [6], in experiment [7], in experiment [8] and in [9] was “inactive” throughout. Moreover, the Potency entry in experiment [10], in experiment [14], in experiment [13] and in [15] was “inactive” in each case.
Consider `Nc1ccc(O)cc1`, for which the Potency entry in [3], in [4], in [5], in experiment [16], in experiment [11] and in experiment [17] was “inactive” in each case. In addition, the Potency result in experiment [12], in experiment [18] and in [15] was “inactive” throughout. The Potency result in experiment [6] was “inactive and 63.5 µM (active)”; in experiment [7], “inactive and 31.8 µM (active)”; in [8], 54.5 µM (active) and 31.8 µM (active); in experiment [10], 54.5 µM (active) and 50.4 µM (active); in experiment [14], 29.8 µM (active); in experiment [13] it was 25.5 µM (active) and inactive.
Take `CC(C)(C)NCC(O)COc1ccccc1OCC1CCCO1` (stereo not given): the Potency result in [17], in [12], in [14], in experiment [19], in experiment [13] and in experiment [18] was “inactive” in each case. Also, the Potency result in experiment [15] is “inactive”.
In the case of `CCn1c2ccccc2c2cc(N)ccc21`, the Potency result in experiment [1], in experiment [2], in experiment [3], in experiment [5], in [16] and in [6] was “inactive” throughout. The Potency entry in [7], in experiment [8], in experiment [10], in experiment [11], in experiment [17] and in experiment [12] was “inactive” in each case. Further, the Potency entry in experiment [14], in [19] and in [15] was “inactive” in each case. For the same molecule, the Potency in experiment [4] is 48.5 µM [inconclusive] (active) and inactive; in experiment [9], 9.59 µM (active) and 9.69 µM (active) and 3.06 µM (active).
On to `c1cnc2cc3c(cc2n1)C1CNCC3C1`, for which the Potency entry in experiment [1], in experiment [3], in experiment [4], in [5], in experiment [16] and in [6] was “inactive” in each case. Also, the Potency entry in experiment [7], in experiment [8], in experiment [9], in experiment [11], in experiment [17] and in [14] was “inactive” throughout. Besides, the Potency result in experiment [13], in experiment [18] and in experiment [15] was “inactive” throughout.
With `CCCCCCCCCCCC[N+](C)(C)C`, the Potency in experiment [20] was 9.66 µM (active) and 6.86 µM (active) and 7.7 µM (active); in experiment [3] it was “inactive and 54.9 µM (active)”; in experiment [6], 60.9 µM (active); in [7], 24.3 µM (active) and 17.2 µM (active) and 21.7 µM (active); in [14], 8.61 µM (active); in experiment [19] it was “inactive and 48.6 µM (active) and 61.1 µM (active)”. Besides, the Potency in [15] was 54.9 µM (active) and 49 µM (active). Further, the Potency entry in experiment [8], in [9], in experiment [10], in [11], in experiment [17] and in experiment [18] was “inactive” each time.
